From PubChem BioAssay AID624139 (Broad Institute, 2012)
In all, about 17,000 compounds went through this assay and about 220 (1.3%) were called active.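 How the source made its calls: active means spot fluorescence over background significantly raised, with a chance value under 7% in all four replicate spots of the compound; inactive means the rest.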 The full list was thinned out, with actives kept by preference.

The compounds below were run against Nuclear factor NF-kappa-B p105 subunit (Homo sapiens) (UniProt P19838) (assay: small molecules binding NF-kappa-B p105/p50 – biochemical, small molecule microarray, anti-His fluorescence, primary screen (AID 624139);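 further: probe protein is his-tagged human p50 processed subunit at 1 µg/ml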).
Sequence of Nuclear factor NF-kappa-B p105 subunit (Homo sapiens) (P19838 1-433 limits assumed): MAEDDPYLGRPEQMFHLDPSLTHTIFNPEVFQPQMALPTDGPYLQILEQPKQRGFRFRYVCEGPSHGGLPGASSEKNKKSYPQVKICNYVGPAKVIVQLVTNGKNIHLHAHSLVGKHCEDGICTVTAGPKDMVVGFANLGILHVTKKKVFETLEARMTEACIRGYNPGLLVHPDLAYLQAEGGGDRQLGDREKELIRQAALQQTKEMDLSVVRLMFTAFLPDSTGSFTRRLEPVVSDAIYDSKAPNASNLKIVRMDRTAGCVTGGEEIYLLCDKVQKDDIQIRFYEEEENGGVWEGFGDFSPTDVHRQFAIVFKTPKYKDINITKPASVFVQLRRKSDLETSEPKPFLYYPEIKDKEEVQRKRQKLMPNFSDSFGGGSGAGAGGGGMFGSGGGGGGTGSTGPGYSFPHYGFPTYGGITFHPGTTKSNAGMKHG

`C[C@@H]1CCCCO[C@H](CN(C)C(=O)Nc2ccccc2)[C@H](C)CN([C@@H](C)CO)C(=O)c2cc(N(C)C)ccc2O1` was tested. Which outcome did it give?
Its outcome is “inactive”.

`C[C@@H]1CN([C@@H](C)CO)C(=O)CCCn2cc(nn2)CO[C@H]1CN(C)S(=O)(=O)c1ccc(-n2cccn2)cc1` was tested. Which outcome did it give?
The outcome was “inactive”.

How did the outcome turn out when `C[C@@H]1CN([C@H](C)CO)C(=O)c2cccc(NS(C)(=O)=O)c2O[C@@H]1CN(C)S(=O)(=O)c1cccs1` was run?
Its outcome is “inactive”.

How did the outcome turn out when `C[C@@H]1CCCCO[C@H](CN(C)C(=O)Nc2ccccc2)[C@H](C)CN([C@H](C)CO)C(=O)c2cc(NC(=O)Nc3ccccc3)ccc2O1` was run?
Its outcome is “inactive”.

Which outcome does the source give for `C[C@H](CO)N1C[C@H](C)[C@@H](CN(C)C(=O)Nc2cccc3ccccc23)Oc2c(NS(=O)(=O)c3ccccc3)cccc2C1=O` here?
The outcome was “inactive”.

Which outcome does the source give for `COc1ccc(NC(=O)Nc2cccc3c2O[C@H](CN(C)S(=O)(=O)c2cccs2)[C@H](C)CN([C@@H](C)CO)C3=O)cc1` here?
Its outcome is “inactive”.

Which outcome does the source give for `C[C@@H]1CN([C@H](C)CO)C(=O)Cc2cc(NS(=O)(=O)c3cccs3)ccc2O[C@H]1CN(C)C(=O)Nc1ccc2c(c1)OCO2` here?
The outcome was “inactive”.

With `C[C@H]1CN([C@@H](C)CO)C(=O)c2cccc(NC(=O)Nc3ccc(C(F)(F)F)cc3)c2O[C@H]1CN(C)C(=O)NC1CCCCC1` as the compound, how does the outcome read?
The outcome was “active”.

With `C[C@H]1CN([C@@H](C)CO)C(=O)c2cc(NC(=O)Nc3cccc4ccccc34)ccc2O[C@@H]1CN(C)C` as the compound, how does the outcome read?
Its outcome is “inactive”.

With `C[C@@H]1CCCCO[C@@H](CN(C)C(=O)Nc2ccc(F)cc2)[C@H](C)CN([C@@H](C)CO)C(=O)c2cc(NS(=O)(=O)c3ccccc3)ccc2O1` as the compound, how does the outcome read?
Its outcome is “inactive”.

With `C[C@H](CO)N1C[C@H](C)[C@@H](CN(C)C(=O)Nc2ccccc2)Oc2ccc(N(C)C)cc2C1=O` as the compound, how does the outcome read?
The outcome was “inactive”.

`CC(C)NC(=O)N(C)C[C@H]1OCCCC[C@H](C)Oc2ccc(NC(=O)CCCN(C)C)cc2C(=O)N([C@@H](C)CO)C[C@H]1C` was tested. Which outcome did it give?
The outcome was “inactive”.

For `COc1cc(/C(C)=C/C(C)=C\C(=O)O)oc(=O)c1C`, which outcome is on record?
Its outcome is “inactive”.

How did the outcome turn out when `O=C1O[C@@H](c2ccccc2)[C@@H](c2ccccc2)N2[C@@H](c3ccccc3OCCO)[C@]3(C(=O)Nc4ccc(C#CC5(O)CCCCCC5)cc43)[C@@H](C(=O)N3CCCCCCC3)[C@H]12` was run?
The outcome was “inactive”.

Which outcome does the source give for `C[C@@H]1CN([C@@H](C)CO)C(=O)c2cccc(NC(=O)Nc3ccc(F)cc3)c2O[C@H]1CN(C)C(=O)Nc1ccc(F)cc1` here?
The outcome was “inactive”.

`CNC[C@@H]1Oc2c(NC(=O)C3CCOCC3)cccc2C(=O)N([C@@H](C)CO)C[C@H]1C` was tested. Which outcome did it give?
Its outcome is “inactive”.

`Cc1ccc(S(=O)(=O)Nc2ccc3c(c2)C(=O)N([C@@H](C)CO)C[C@H](C)[C@@H](CN(C)S(=O)(=O)c2ccc(C)cc2)O3)cc1` was tested. Which outcome did it give?
The outcome was “inactive”.

Which outcome does the source give for `Cc1ccc(C)c(NC(=O)CCC(=O)O)c1` here?
The outcome was “inactive”.

For `C[C@H](CO)N1C[C@H](C)[C@@H](CN(C)C(=O)C2CCCCC2)OCCCC[C@H](C)Oc2ccc(N(C)C)cc2C1=O`, which outcome is on record?
Its outcome is “inactive”.

`Cc1noc(C)c1NC(=O)Nc1ccc2c(c1)CC(=O)N([C@@H](C)CO)C[C@H](C)[C@@H](CN(C)C(=O)Nc1ccc3c(c1)OCO3)O2` was tested. Which outcome did it give?
The outcome was “inactive”.

With `Cc1noc(C)c1NC(=O)N(C)C[C@@H]1OCCCC[C@H](C)Oc2ccc(NC(=O)CCC(F)(F)F)cc2C(=O)N([C@@H](C)CO)C[C@@H]1C` as the compound, how does the outcome read?
Its outcome is “inactive”.
